Screening results (PubChem)
Compounds with a hit are over-represented: about 2.7% of the library has one in this group of screens.
ANO1 activ: TMEM16A chloride channel activators or potentiators, primary screen, cell-based, HTS | AID 623877, 2012 | HEK293 TMEM16A/YFP-H148Q/I152L, iodide quench fluorescence; hits give low values | Anoctamin-1 (Mus musculus), Q8BHY3 | B-score at 10 µM | 0.3% of 340,000 active;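 active means fluorescence-ratio B-score plate-corrected deviation score at least 3 library SD below zero, with starting fluorescence score within 5 deviations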;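 further: channel opened by trigger with iodide after compound preincubation; score built on the fluorescence ratio of max minus min over baseline; more negative score means more quench and so TMEM16A activation or potentiation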
IDE inh: human IDE inhibitors in live cells, primary screen, fluorescence polarization, HEK cells, FAbetaB substrate; Insulin-degrading enzyme (Homo sapiens), P14735; FAbetaB cleavage; inhibition, % at 5.59 µM; 0.41% of 320,000 active; AID 434962, 2010;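 active means percent inhibition above the average of all tested compounds plus 3 SD, set per screening campaign, cut at about 16% in these data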;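 further: IDE supplied by intact live HEK cells; FP after avidin binding of uncleaved biotin substrate so inhibition keeps polarization high; 0% = DMSO wells and 100% = 60 µM reference IDE inhibitor Ii1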
CHT PAM: CHT positive allosteric modulators, primary screen, cell-based, membrane potential dye, choline EC20 | High affinity choline transporter 1 (Homo sapiens), Q9GZV3 | CHT-expressing cells; hits give high values; LV-AA mutant CHT in HEK293 cells | B-score at 10 µM | 0.49% of 310,000 active | AID 488977, 2010;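 active means initial fluorescence not abnormally high and integrated response B-score, plate-corrected, over 3 SD above library mean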
Target sequence (Q9GZV3 whole entry, looked up): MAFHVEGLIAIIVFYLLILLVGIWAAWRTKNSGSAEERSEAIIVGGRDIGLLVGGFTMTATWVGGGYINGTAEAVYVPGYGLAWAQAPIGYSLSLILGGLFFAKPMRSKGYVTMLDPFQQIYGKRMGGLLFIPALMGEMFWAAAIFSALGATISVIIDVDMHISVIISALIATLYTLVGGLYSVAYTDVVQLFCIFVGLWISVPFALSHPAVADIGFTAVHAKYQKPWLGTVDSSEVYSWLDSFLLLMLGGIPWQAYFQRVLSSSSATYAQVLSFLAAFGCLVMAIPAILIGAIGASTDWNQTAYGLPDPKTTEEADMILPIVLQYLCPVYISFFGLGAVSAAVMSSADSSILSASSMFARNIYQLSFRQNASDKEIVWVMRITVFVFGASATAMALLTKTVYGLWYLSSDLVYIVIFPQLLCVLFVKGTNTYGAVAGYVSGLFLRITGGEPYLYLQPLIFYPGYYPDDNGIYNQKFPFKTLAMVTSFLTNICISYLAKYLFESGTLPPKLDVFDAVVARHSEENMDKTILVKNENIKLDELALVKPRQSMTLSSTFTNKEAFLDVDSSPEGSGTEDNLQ
ANO1 block: TMEM16A chloride channel inhibitors, primary screen, cell-based, HTS. Anoctamin-1 (Mus musculus), Q8BHY3. AID 588511, 2011. normalized B-score (activity score, 25-100; higher = stronger inhibition) at 10 µM. HEK293 TMEM16A/YFP iodide influx fluorescence, ionomycin. 1.2% of 310,000 active;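 active means ratio plate-corrected score three or more library SD toward inhibition, starting fluorescence score within five deviations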;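 further: score derived from kinetic fluorescence span divided by baseline fluorescence per well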
IDE act: human IDE activators in live cells, primary screen, fluorescence polarization, HEK cells, FAbeta-B substrate | Insulin-degrading enzyme (Homo sapiens), P14735 | FAbeta-B cleavage; 0% vehicle, 100% cell-free pure enzyme wells | activation, % at 5.96 µM | 0.073% of 340,000 active;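 active means activation above the mean of all tested compounds plus 3 SD, set per screening campaign, cut at about 17% in these data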
CHT block: inhibitors of human choline transporter CHT. AID 488975, 2010. High affinity choline transporter 1 (Homo sapiens), Q9GZV3. CHT-expressing cells, membrane potential dye, choline response; hits give low values. B-score at 10 µM. 0.86% of 310,000 active;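 active means B-score over 3 SD under the library average, and starting fluorescence ratio not unusually high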;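 further: choline stimulus applied at its EC90 after an EC20 pre-addition; B-score computed on integrated fluorescence ratio after choline addition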
CHT block conf: CHT inhibitors, confirmation, cell-based, membrane potential dye, duplicate. shares compounds with CHT block. CHT-expressing cells, choline membrane potential dye; LV-to-AA substituted CHT, HEK293 cells. CHT activity remaining % of control (hits give low values), % at 10 µM. 70% of 2,400 active. AID 493221, 2011;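 active means choline transporter activity left, mean of duplicates at 10 µM, below buffer-only control mean minus 3 SD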;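 further: depolarization triggered by choline at its EC90 following an EC20 pre-addition; 0% = hemicholinium-3 full block and 100% = buffer-only control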
HEK293 CHT ctr: membrane potential effects in parental HEK293, counter-screen for CHT inhibitor project, cell-based, membrane potential dye; shares compounds with CHT block; choline response; active = decrease or increase beyond buffer ±3SD; membrane potential ratio readout (active if shifted either direction beyond buffer ±3SD; no single direction) at 10 µM; 4% of 2,400 active;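 further: parental cells lack the transporter so any hit is non-specific; ratio is peak minus trough fluorescence over baseline after EC90 choline challenge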
* = called active by the depositor; i = inactive; x = no result given.

SMILES | ANO1 activ | IDE inh | CHT PAM | ANO1 block | IDE act | CHT block | CHT block conf | HEK293 CHT ctr
O=C(NCCCc1ccccc1)c1cccc(NC(=O)C2CCCC2)c1 | x | x | x | x | 2 | x | x | x
C=CCSc1nsc(NC(=O)Nc2ccc(F)cc2)n1 | i | 0 | i | 100* | 0 | -7.8* | i | i
CCc1nnc(NC(=O)CSc2nnc(-c3ccccc3OC)n2-c2ccc(C)cc2)s1 | i | 3 | i | i | 5 | i | x | x
c1ccc(CCNc2c3c(nc4ncnn24)CCC3)cc1 | i | 0 | i | i | 0 | -7.1* | 44%* | i
Cc1sc2ncnc(SC(C)C(=O)N3c4ccccc4Sc4ccccc43)c2c1C (centres undefined) | i | -2 | i | i | -3 | i | x | x
S=c1nc(-c2sccc2OCc2ccc(Cl)cc2Cl)[nH][nH]1 | i | 3 | i | i | -7 | -5* | 70%* | i
Cc1c2cnn(CC(=O)NCCN3CCOCC3)c(=O)c2c(C)n1Cc1ccccc1 | i | 3 | i | i | 1 | i | x | x
CC12CCC(=O)N1C(C(=O)OCC(=O)Nc1sccc1C#N)CS2 (centres undefined) | i | -3 | i | i | 2 | i | x | x
CCN(CC(=O)NCc1cccs1)S(=O)(=O)c1ccc(C(C)C)cc1 | i | 4 | i | i | 4 | -5* | 60%* | i
COc1ccccc1C(=O)Nc1ccc(C(=O)c2ccccc2)cc1 | i | 6 | i | i | 1 | -6.5* | i | i
Cn1c(=O)c2c(nc(CN3CCOCC3)n2CCc2ccccc2)n(C)c1=O | i | 5 | i | i | 3 | -5* | i | i
C#CC[N+]1(CC#Cc2cccc(C)c2)CCCCC1 | i | 5 | i | i | 1 | -6.7* | 39%* | i
Cc1ccc(S(=O)(=O)N2[C@@H](c3ccc(Cl)cc3)C(C(=O)O)=CC[C@H]2c2ccc(Cl)cc2)cc1 | i | 4 | i | 100* | 1 | -5.7* | 62%* | i
Cc1cc(C)nc(SCc2cccc(C(=O)O)c2)n1 | i | -2 | i | i | 3 | i | x | x
O=S(=O)(c1ccc2ccccc2c1)N1CCN=C1SCc1cccnc1 | i | 11 | i | i | 0 | -5* | i | i
O=C(CSc1nc(C(F)(F)F)cc(=O)[nH]1)Nc1ccc2c(c1)OCCO2 | i | -3 | i | i | 2 | i | x | x
COc1ccc(Nc2c(-c3ccc(OC)cc3)nc3cnccn23)cc1 | i | 1 | i | i | 3 | i | x | x
Cc1ccnc(SCc2cc(=O)c(OC(=O)c3ccco3)co2)n1 | i | 0 | i | i | 7 | -5.8* | 61%* | i
Nc1scn[n+]1Cc1cccc2cccnc12 | i | 6 | i | i | 3 | i | x | x
CC1=CC(C)(C)N(C(=O)CCl)c2cc(C)ccc21 | i | 6 | i | i | 1 | i | x | x
CC(C)(C)C(=O)NNC(=O)c1cc2sccc2s1 | i | 5 | i | i | 5 | -5.8* | i | i
CCOC(=O)C1=CN(Cc2cccc(Br)c2)S(=O)(=O)N(CC)C1C (centres undefined) | x | x | x | x | -3 | x | x | x
CC(NC(=O)c1cccc(OC2CCN(C(=O)C3CC3)CC2)c1)c1ccc(F)cc1 (centres undefined) | i | -1 | i | i | -3 | -6.3* | 38%* | i
CCOC(=O)c1c(CSc2ccccc2)n(C)c2ccc(O)c(CN3CCN(C)CC3)c12 | i | 4 | i | i | 1 | -7.6* | 31%* | i
Cc1cc(C)n2c(SCC(=O)NC3CCCCC3C)nnc2n1 (centres undefined) | i | -1 | i | i | 3 | -5.4* | 70%* | i
SMILES | ANO1 activ | IDE inh | CHT PAM | ANO1 block | IDE act | CHT block | CHT block conf | HEK293 CHT ctr
Cc1nc(SCC(=O)NC(=O)NCc2ccccc2)nc(C)c1C | i | 3 | i | i | -1 | -6.2* | 69%* | i
CC(C)Sc1nc(N2CCOCC2)c2c(c1C#N)CC(C)(C)SC2 | i | 1 | i | i | 1 | i | x | x
O=C(O)c1cnn(-c2nc(-c3ccc(Br)cc3)cs2)c1C(F)(F)F | i | -6 | i | i | -3 | -8.9* | i | i
COc1cc(CCC(=O)OCC(=O)NCc2ccc(Cl)cc2)cc(OC)c1OC | i | 2 | i | i | 2 | -6.5* | 66%* | i
C=CCc1ccc(OCC(O)CN2CCC(Cc3ccccc3)CC2)c(OC)c1 (centres undefined) | i | -3 | i | i | 8 | -7.2* | 31%* | i
CCn1cc(C(=O)N2CCCCC2)c(=O)c2cc(S(=O)(=O)N3CCC(C)CC3)ccc21 | i | 7 | i | i | 0 | -6.2* | 34%* | i
COCCNC(=O)c1cccc(OC2CCN(Cc3ccc(C(C)C)cc3)CC2)c1 | i | 6 | i | i | 7 | i | x | x
COc1ccc(NC(=O)C2CC3CCC2C3)c(OC)c1 (centres undefined) | i | 2 | i | i | x | i | x | x
COc1cc(CNC(=O)c2cc(C(=O)NCc3cc(OC)cc(OC)c3)n(C)n2)cc(OC)c1 | i | x | x | x | -4 | x | x | x
Cc1cc(C(=O)O)cc(S(=O)(=O)Nc2c(C)nn(C)c2C)c1C | i | -3 | x | x | -7 | x | x | x
CCCNC(=O)c1ccc(COc2ccc(C)cc2)o1 | i | 8 | i | i | -1 | -5* | 52%* | i
COc1ccc(C)cc1S(=O)(=O)NCC(c1ccco1)N1CCc2ccccc2C1 (centres undefined) | i | 4 | i | i | -1 | i | x | x
